Assay outcomes: PubChem, National Center for Advancing Translational Sciences (NCATS)
Hits are enriched below; roughly 1.7% of the tested compounds scored in any of these assays.
GLP-1R agonist = activates the human GLP-1 receptor. P43220. HEK293 GLP-1R CRE-luciferase, luminescence, 4-6 h; cells express a hypersensitive GLP-1R form. Potency, µM (top dose mostly 45.6 µM), for the others: at the highest dose activation, hits mostly activators. hit rate 0.007% among 380,000. AID 624172; further: % of control where 0% means no effect
Target sequence (P43220 whole entry, looked up): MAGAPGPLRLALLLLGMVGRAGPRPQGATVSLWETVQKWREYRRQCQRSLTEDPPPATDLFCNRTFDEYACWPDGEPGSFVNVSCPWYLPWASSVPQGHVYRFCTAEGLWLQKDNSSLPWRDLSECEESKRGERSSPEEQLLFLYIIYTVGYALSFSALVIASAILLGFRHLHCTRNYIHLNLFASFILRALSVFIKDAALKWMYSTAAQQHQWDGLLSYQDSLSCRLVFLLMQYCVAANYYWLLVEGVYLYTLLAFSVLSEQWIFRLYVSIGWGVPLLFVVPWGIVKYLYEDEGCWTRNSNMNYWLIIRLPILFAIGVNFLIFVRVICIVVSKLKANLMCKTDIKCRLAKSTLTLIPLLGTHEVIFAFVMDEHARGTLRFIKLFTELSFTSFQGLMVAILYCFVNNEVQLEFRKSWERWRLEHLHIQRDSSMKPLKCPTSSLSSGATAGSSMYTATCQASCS
PTHR1 agonist = activates the human parathyroid hormone receptor PTHR1. Q03431. HEK293 GP2 PTHR1 cells, GloSensor cAMP luminescence, 1 h. Potency, µM (top dose mostly 115 µM), inactives show at the highest dose activation, hits mostly activators. hit rate 0.075% among 410,000. AID 743266; further: nearly all actives have a fitted effect of over 55% in size
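HEK-293-derived GP2 cells expressing PTHR1 and a GloSensor cAMP reporter, 3,000/well, plated overnight, given luciferin plus IBMX (each 0.5 mM as added) for 1 h at 37 °C, then compound for 1 h at 37 °C. Luminescence was read after 15 min at room temperature.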
GLP1R inv ag = acts as inverse agonist at human GLP-1 receptor; hit rate 1.6% among 410,000; P43220; Potency, µM (series often up to 38.3 µM), for the others: top-dose activity change, negative = inhibition, usual class: inhibitors; HEK293 GLP-1R CRE-luciferase, luminescence, 24 h; GLP-1R form is constitutively active; AID 624417; further: on the % scale 0 is the no-effect control and ±100 the full control effect; nearly all actives have a fitted effect of over 55% in size
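Assay principle: reduced luminescence from a cAMP-responsive reporter in HEK293 cells co-expressing a constitutively active GLP-1R. Conditions: 24 hr compound incubation, 37 deg C, 5% CO2.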
HEK293 tox = cytotoxicity counter-screen for GLP-1 receptor inverse agonists; HEK293 cAMP-luciferase reporter cells, luminescence, 24 h; Potency, µM (highest dose often 38.3 µM), for the others: top-dose activity change, negative = inhibition, most hits filed as inhibitors; AID 624418; hit rate 0.13% among 410,000;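 further: loss of luciferase light is scored as toxicity; on the % scale 0 is the no-effect control and ±100 the full control effect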
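Step one: seed cells (200 cells/uL, DMEM with 10% Nu serum, 1% pen-strep). Step two: 12-hour incubation at 37 deg C. Step three: pin 23 nL compound, incubate 24 hr. Step four: add luciferase reagent, read luminescence 12 min later.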
* marks the source's active call; other numbers are inactive results; i = inactive; ? = inconclusive; . = no result shown; [ ] = dose if it differs, or a comment. The call rests on the fitted dose curve; in most records, active means well fitted curve in the direction sought with a large enough effect; inconclusive means small, poorly fitted or top-dose-only effect, or another doubt; inactive means no such curve, though single readings can be large; an effect the other way counts as inactive or inconclusive. Potency means the concentration at half of the fitted maximal effect.

SMILES	GLP-1R agonist	PTHR1 agonist	GLP1R inv ag	HEK293 tox
O=C(N/N=C\c1c(O)ccc2ccccc12)c1ccc(O)cc1	-4%	2%	?	?
NCCCNCCCCNC(=O)C(O)NC(=O)CCCCCCN=C(N)N (centres undefined)	-1%	.	.	.
CN(C)S(=O)(=O)c1cccc(N=C2SCCN2Cc2ccccc2)c1	19%	-30%	11µM*	15%
Cc1ccc(/C=C/c2nc3ccccc3[nH]2)cc1	.	-21%	2.5µM*	-9%
CCOC(=O)c1c(NC(=O)CSc2nnnn2-c2ccccc2OCC)sc2c1CC(C)(C)NC2(C)C	10%	-34%	10µM*	?
CN1c2ccccc2-c2nc(SCC(=O)Nc3ccccc3)ncc2S1(=O)=O	.	-4%	1%	-1%
CC(C)C[C@H](NC(=O)c1[nH]cnc1C(=O)N[C@@H](Cc1ccccc1)C(=O)OC(C)(C)C)C(=O)OC(C)(C)C	2%	-43%	10µM*	-25%
OC(C#Cc1ccccc1)(c1ccccc1)c1ccccc1	15%	-24%	4.5µM*	?
Cc1cccc(NC(=O)c2oc3ccc(S(=O)(=O)N(C)C4CCCCC4)cc3c2C)c1C	.	i	-1%	2%
CCC(=O)N1CCc2cc(CNS(=O)(=O)c3cc(Cl)ccc3OC)ccc21	.	-33%	-6%	1%
Oc1ccc2ccccc2c1N=Nc1ccccc1F	1%	i	16%	-12%
COc1cccc(CNC(=O)c2cccnc2Sc2ccccc2)c1	?	i	135%	-8%
O=S(=O)(O)c1cccc2c(N=Nc3ccc(O)c4ncccc34)cccc12	-1%	i	-22%	11µM*
CCOC(=O)c1ccc(NC(=O)CSc2cc(-c3ccccc3)nc(C)n2)cc1	.	-23%	7%	3%
COC(=O)C1=CN(c2ccc(F)cc2)C=C(C(=O)OC)C1c1cccc([N+](=O)[O-])c1	13%	-32%	5.6µM*	5%
CC(C)(C)OC(=O)N1CCC2(CC1)Oc1ccc(F)cc1C(=O)C21CC(c2ccccc2)=NO1 (centres undefined)	7%	i	11µM*	6%
Cc1c(C(=O)NCc2ccc(F)cc2)c(-c2ccccc2)nn1-c1ccccc1	5%	-11%[57.5 µM]	5µM*	2%
O=c1c2ccccc2sc2ccc(NCCCN3CCOCC3)cc12	5%	-7%	?	19%
CC1CC(C)CN(S(=O)(=O)c2ccc(C(C)(C)C)cc2)C1 (centres undefined)	8%	-38%	2µM*	4%
c1cc2cc(-c3c(-c4ccc5c(c4)OCO5)noc3-c3ccsc3)ccc2[nH]1	-1%	i	?	-3%
COc1ccc(-c2onc(C)c2C)cc1S(=O)(=O)Nc1ccc(OC(F)(F)F)cc1	.	-92%	13µM*	-5%
Cc1c(N2C(=O)/C(=C/c3ccc(N(C)C)cc3)N(C)C2=S)c(=O)n(-c2ccccc2)n1C	9%	i	?	5.6µM*
Cc1ccc(-n2cc(-c3ccccc3)c3c(N4CCOCC4)ncnc32)cc1	7%	-11%	3.5µM*	-17%
COc1ccc(C(=O)C2CCCN(Cc3cc(C)c(O)c(C)c3)C2)c(OC)c1 (centres undefined)	-8%	-5%	4.5µM*	0%
CCOC(=O)C1=C(CN2CCN(c3ccc(Cl)cc3)CC2)NC(=O)NC1c1ccc(OC)cc1 (centres undefined)	.	-30%	2%	0%
Cc1ccc(CNC(=O)c2ccc(Cn3c(SCc4ccc(F)cc4)nc4cccnc43)cc2)o1	.	-22%	-9%	1%
O=C(NCC(c1cccs1)N1CCOCC1)c1cn(-c2ccccc2)nc1-c1ccc(Cl)cc1 (centres undefined)	-9%	i	-16%	9%
COc1ccc(NC(=O)N2CCN(c3cccc(C(F)(F)F)c3)CC2)cc1	-7%	?	-3%	17%
C=Cc1c(C)/c2[n-]/c1=C\c1[n-]c(c(CC)c1C)/C=c1\[n-]c3c(c1C)C(=O)C(C(=O)[O-])C=3c1[n-]c(c(C)c1CCC(=O)[O-])\C=2.[Cu].[Na+].[Na+] (centres undefined)	-2%	.	.	.
CSCc1c(C(=O)N2CCCc3ccccc32)oc2ccccc12	7%	-1%	8.9µM*	-1%
